Test results as given in PubChem BioAssay (NCATS).
Results filed as inconclusive are left out. Calls of active or inactive are those of the source. Unless noted, the call rests on the fitted dose curve; in most records, active means well fitted curve in the direction sought with a large enough effect; inconclusive means small, poorly fitted or top-dose-only effect, or another doubt; inactive means no such curve, though single readings can be large; an effect the other way counts as inactive or inconclusive. Peptide text beside a SMILES is read from it.

What was measured:
[1] = target: Pyruvate kinase PKM (Homo sapiens) (UniProt P14618); assay: qHTS Assay for Activators of Human Muscle Pyruvate Kinase (AID 954; active means well fitted curve in the direction sought with a large enough effect, not every such curve was filed as active)
Pyruvate kinase PKM (Homo sapiens), sequence (P14618 whole entry, looked up): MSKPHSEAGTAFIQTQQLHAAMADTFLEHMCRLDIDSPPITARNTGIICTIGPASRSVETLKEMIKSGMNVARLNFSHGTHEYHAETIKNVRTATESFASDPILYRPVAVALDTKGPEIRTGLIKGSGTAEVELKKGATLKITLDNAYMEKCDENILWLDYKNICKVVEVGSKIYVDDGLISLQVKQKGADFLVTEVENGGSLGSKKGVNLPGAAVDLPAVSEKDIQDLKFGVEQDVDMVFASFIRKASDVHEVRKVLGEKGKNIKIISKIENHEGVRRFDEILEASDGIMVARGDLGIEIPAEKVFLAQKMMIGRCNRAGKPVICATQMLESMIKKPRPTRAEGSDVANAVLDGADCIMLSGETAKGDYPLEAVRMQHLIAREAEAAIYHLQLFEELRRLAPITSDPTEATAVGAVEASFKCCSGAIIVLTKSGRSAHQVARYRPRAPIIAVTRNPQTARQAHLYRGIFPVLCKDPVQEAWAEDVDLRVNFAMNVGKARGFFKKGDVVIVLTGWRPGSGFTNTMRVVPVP
Method in brief: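 Luminescence from a luciferase ATP-detection/stop reagent reported PKM2 activity. Reactions contained 0.1 nM purified human enzyme, 0.5 mM PEP, 0.1 mM ADP and 7 mM MgCl2 at pH 7.2, run 1 h at RT.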

[2] = target: Pyruvate kinase (Leishmania mexicana) (UniProt Q27686); assay: qHTS Validation Assay for Activators of Leishmania Mexicana Pyruvate Kinase (AID 959)
Pyruvate kinase (Leishmania mexicana), sequence (Q27686 2-499 E452W): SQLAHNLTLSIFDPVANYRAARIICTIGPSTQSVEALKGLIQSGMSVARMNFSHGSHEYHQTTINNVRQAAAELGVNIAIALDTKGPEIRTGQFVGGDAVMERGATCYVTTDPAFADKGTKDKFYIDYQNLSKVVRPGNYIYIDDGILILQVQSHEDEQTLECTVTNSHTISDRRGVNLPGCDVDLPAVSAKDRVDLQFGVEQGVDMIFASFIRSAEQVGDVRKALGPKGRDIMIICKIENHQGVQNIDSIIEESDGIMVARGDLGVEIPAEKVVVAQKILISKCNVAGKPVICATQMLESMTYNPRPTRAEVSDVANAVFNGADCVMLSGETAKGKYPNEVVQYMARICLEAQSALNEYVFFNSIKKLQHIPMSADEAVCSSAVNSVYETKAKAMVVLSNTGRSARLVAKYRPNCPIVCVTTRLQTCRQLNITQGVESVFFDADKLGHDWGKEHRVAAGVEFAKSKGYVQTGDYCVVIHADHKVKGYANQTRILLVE
Method in brief: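 Substrate mix (0.5 mM PEP, 0.1 mM ADP, 7 mM MgCl2, 50 mM KCl, pH 7.2 imidazole) received compound by pin tool, then 0.2 nM LmPYK E451W. After 1 h at room temperature, PKLight was added and luminescence measured.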

[3] = MultiTox-Fluor Cytotoxicity Assay - LYMP1-002 - Live Cells (AID 955)
Method in brief: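 Human lymphoblastoid LYMP1-002 cells, 2500/well in complete medium, rested 5 hr at 37 C, then exposed to compounds for 16 hr at 37 C. Live-cell protease cleavage of GF-AFC read by fluorescence (Ex/Em 405/510) after 60 min at room temperature; AC50 from Hill fits.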

[4] = MultiTox-Fluor Cytotoxicity Assay - LYMP1-002 - Dead Cells (AID 960); further: nearly all actives have a fitted effect of over 60% in size
Method in brief: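 Human lymphoblastoid cells (LYMP1-002), 2500/well in complete medium, were exposed to compounds for 16 hr at 37 C. Dead-cell protease activity was read as bis-AAF-R110 fluorescence (Ex/Em 485/520), normalized to DMSO and 15 uM tetraoctylammonium bromide; AC50 from Hill fits.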

[5] = MultiTox-Fluor Cytotoxicity Assay - LYMP1-003 - Dead Cells (AID 961); further: nearly all actives have a fitted effect of over 70% in size
Method in brief: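 Human lymphoblastoid LYMP1-003 cells (2500/well) were treated with compounds for 16 hr at 37 C in complete medium. Dead-cell protease release was read by bis-AAF-R110 fluorescence (Ex/Em 485/520). AC50 came from Hill fits, normalized to DMSO and 15 uM tetraoctylammonium bromide.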

[6] = MultiTox-Fluor Cytotoxicity Assay - LYMP1-003 - Live Cells (AID 962);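 further: cytotoxic hits lower the live-cell protease signal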
Method in brief: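 LYMP1-003 human lymphoblastoid cells (2500/well) in complete medium were preincubated 5 hr at 37 C, then exposed to compounds for 16 hr at 37 C. Live-cell protease cleavage of GF-AFC read by fluorescence (Ex/Em 405/510); AC50 from Hill fits.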

[7] = Cell Viability - LYMP1-003 - Assay at 24 hr (AID 963)
Method in brief: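 Human lymphoblastoid LYMP1-003 cells (2500/well) were rested 5 hr at 37 C, then exposed to compounds in complete medium for 24 hr at 37 C. Cellular ATP was quantified by CellTiter-Glo luminescence, and AC50 values came from Hill fits of concentration-response data.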

[8] = Cell Viability - LYMP1-003 - Assay at 40 hr (AID 964); further: series mostly up to about 92 µM; nearly all actives have a fitted effect of over 60% in size
Method in brief: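 Human lymphoblastoid LYMP1-003 cells, 2500/well in complete medium, rested 5 hr at 37 C, then exposed to compounds for 40 hr at 37 C. Viability read as intracellular ATP by CellTiter-Glo luminescence; AC50 from Hill fits of concentration-response data.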

[9] = Cell Viability - LYMP2-003 (AID 965);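 further: cells exposed to compounds for 24 h before reading; nearly all actives have a fitted effect of over 50% in size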
Method in brief: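 Seed 2500 lymphoblastoid cells/well; incubate 5 hr, 37 C; add compounds; incubate 24 hr, 37 C; add CellTiter-Glo, 30 min RT; read luminescence. AC50 from Hill fit.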

[10] = Cell Viability - LYMP2-004 (AID 966); further: nearly all actives have a fitted effect of over 65% in size
Method in brief: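 Human lymphoblastoid cells (2500/well) in complete medium were treated with compounds for 24 hr at 37 C, then intracellular ATP was measured by CellTiter-Glo luminescence. AC50 values came from Hill-equation fits of concentration-response data.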

[11] = Cell Viability - LYMP2-005 (AID 967); further: series mostly up to about 92 µM
Method in brief: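 Acute cytotoxicity is scored as a concentration-dependent drop in intracellular ATP in human lymphoblastoid LYMP2-005 cells after 24 h compound treatment. ATP is quantified by luciferase luminescence, and AC50 is derived by Hill-equation modelling.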

[12] = Cell Viability - LYMP2-011 (AID 969); further: nearly all actives have a fitted effect of over 60% in size
Method in brief: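 Human lymphoblastoid cells (2500/well) were plated in complete medium, preincubated 5 hr at 37 C, then exposed to compounds for 24 hr at 37 C. Intracellular ATP was read by CellTiter-Glo luminescence, and AC50 came from Hill-equation concentration-response fits.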

[13] = Cell Viability - LYMP2-015 (AID 971); further: nearly all actives have a fitted effect of over 55% in size
Method in brief: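 Human lymphoblastoid cells (2500/well) in complete medium were preincubated 5 hr at 37 C, then compound-treated 24 hr at 37 C. Intracellular ATP was read by CellTiter-Glo luminescence after 30 min at room temperature; AC50 came from Hill-equation concentration-response fits.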

[14] = Cell Viability - LYMP2-009 (AID 968); further: series mostly up to about 92 µM; nearly all actives have a fitted effect of over 55% in size
[15] = Cell Viability - LYMP2-013 (AID 970); further: series mostly up to about 92 µM; nearly all actives have a fitted effect of over 55% in size
Method in brief: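 Human lymphoblastoid cells, 2500/well, were preincubated 5 hr at 37 C, then treated with compounds for 24 hr at 37 C in complete medium. Intracellular ATP was read by CellTiter-Glo luminescence; AC50 from Hill-equation fits of concentration-response data.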

[16] = Cell Viability - LYMP2-017 (AID 972); further: series mostly up to about 92 µM; nearly all actives have a fitted effect of over 55% in size
Method in brief: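 Human lymphoblastoid cells (2500/well) were seeded in complete medium, held 5 hr at 37 C, then exposed to compounds for 24 hr at 37 C. Intracellular ATP was read by CellTiter-Glo luminescence after 30 min at room temperature, with AC50 values from Hill-equation fits.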

[17] = Cell Viability - LYMP2-019 (AID 973); further: nearly all actives have a fitted effect of over 55% in size
Method in brief: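 Human lymphoblastoid cells were seeded at 2500 cells/well, preincubated 5 hr at 37 C, then exposed to compounds for 24 hr at 37 C in complete medium. Intracellular ATP was measured by CellTiter-Glo luminescence; AC50 from Hill fits.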

[18] = Cell Viability - LYMP2-021 (AID 974)
Method in brief: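 Human lymphoblastoid cells (2500/well) were preincubated 5 hr at 37 C, then exposed to compounds for 24 hr at 37 C in complete medium. Intracellular ATP was read by CellTiter-Glo luminescence; AC50 came from Hill-equation fits of concentration-response data.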

[19] = Cell Viability - LYMP2-023 (AID 975)
Method in brief: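 Human lymphoblastoid cells (2500/well) were preincubated 5 hr at 37 C, then exposed to compounds for 24 hr at 37 C in complete medium. Cellular ATP was read by CellTiter-Glo luminescence, and AC50 came from Hill-equation fits.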

[20] = target: Pyruvate kinase PKM (Homo sapiens) (UniProt P14618); assay: qHTS Assay for Inhibitors of Human Muscle Pyruvate Kinase (AID 958); settings: purified human PKM enzyme activity
Method in brief: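 PKM2, human, >95% pure, 0.1 nM; PEP 0.5 mM (Km), ADP 0.1 mM; 50 mM imidazole pH 7.2, 50 mM KCl, 0.01% Tween 20, 0.05% BSA; 1 h RT; luciferase luminescence readout.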

Measured: Potency

Oc1ccc(-c2nc(-c3ccc(F)cc3)c(-c3ccncc3)[nH]2)cc1
inactive: [1]

O=c1ccc2ccc(O)c(O)c2o1
inactive: [1]
active: [2] 15.8 µM

NC(=NCc1ccccc1)NC(=O)c1nc(Cl)c(N)nc1N
inactive: [1]

Cc1cc(O)c2c(c1)C(=O)c1cc(O)cc(O)c1C2=O
inactive: [1] | [3] | [4] | [5] | [6] | [7] | [8] | [9] | [10] | [11] | [12] | [13]

CC(=O)N1CCN(c2ccc(OC[C@H]3CO[C@](Cn4ccnc4)(c4ccc(Cl)cc4Cl)O3)cc2)CC1
inactive: [1]

COC(=O)[C@H](Cc1ccccc1)NC(=O)[C@@H](N)CC(=O)O (H-Asp-Phe-OMe)
inactive: [3] | [5] | [6] | [7] | [8] | [9] | [10] | [11] | [14] | [12] | [15] | [13] | [16] | [17] | [18] | [19]

O=c1c(O)c(-c2ccc(O)cc2O)oc2cc(O)cc(O)c12
inactive: [1]
active: [2] 20 µM

CCCc1cc(=O)[nH]c(=S)[nH]1
inactive: [3] | [4] | [5] | [6] | [7] | [8] | [9] | [10] | [11] | [14] | [12] | [15] | [13] | [16] | [17] | [18] | [19]

CC1(C)C(=O)N(CCN2CCC(C(=O)c3ccc(F)cc3)CC2)c2ccccc21
inactive: [1]

O=c1cc(N2CCOCC2)oc2c(-c3ccccc3)cccc12
inactive: [1]

COc1ccc2cc([C@H](C)C(=O)O)ccc2c1
inactive: [1]

Cc1cccc(C#Cc2ccccc2)n1
inactive: [1] | [2]
active: [20] 25.1 µM

COc1ccccc1N1CCN(CCN(C(=O)C2CCCCC2)c2ccccn2)CC1
inactive: [1]

Cc1ccc(C)c(OCCCC(C)(C)C(=O)O)c1
inactive: [3] | [4] | [5] | [6] | [7] | [8] | [9] | [10] | [11] | [14] | [12] | [15] | [13] | [16] | [17] | [18] | [19]

CC(=O)Nc1ccc(O)cc1
inactive: [3] | [4] | [5] | [6] | [7] | [8] | [9] | [10] | [11] | [14] | [12] | [15] | [13] | [16] | [17] | [18] | [19]

c1ccc2[nH]c(-c3cscn3)nc2c1
inactive: [3] | [4] | [5] | [6] | [7] | [8] | [9] | [10] | [11] | [14] | [12] | [15] | [13] | [16] | [17] | [18] | [19]

O=C(O)c1cccnc1Nc1cccc(C(F)(F)F)c1
inactive: [1]

Cc1c(OCC(F)(F)F)ccnc1CS(=O)c1nc2ccccc2[nH]1 (configuration not stated)
inactive: [1]

CC1(C)NC(=O)N(c2ccc([N+](=O)[O-])c(C(F)(F)F)c2)C1=O
inactive: [1]

NCCCCNCCCN
inactive: [1]

O=C(CCc1ccc(O)cc1)c1c(O)cc(O)cc1O
inactive: [1]

CC(C)c1ccc2c(c1)c(SC(C)(C)C)c(CC(C)(C)C(=O)O)n2Cc1ccc(Cl)cc1
inactive: [1]

CCN(CC)C(=S)SSC(=S)N(CC)CC
inactive: [1]
